This note sets out measurements from PubChem BioAssay (NCATS).

Assay [1] addresses Lysosomal acid glucosylceramidase (Homo sapiens) (UniProt P04062). Briefly: Glucocerebrosidase-p2 (AID 348; in the data active means potency below about 10 µM; further: potency means the concentration at half of the fitted maximal effect). The conditions noted are these: purified GBA, blue fluorogenic substrate, 40 min. A digest of the protocol: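 Compounds titrated from 0.6 nM upwards against 0.2 nM enzyme in pH 5.9 citric acid/KH2PO4, taurocholate, tween-20; blue fluorogenic substrate 80 uM, 40 min room temperature, stopped and read Ex 365/Em 440 for AC50.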

The nature of assay [2]: AP1 Signaling Pathway (AID 357; active means well fitted curve in either direction with a large enough effect, not every such curve was filed as active;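 further: ME-180 reporter cells stimulated with EGF at its EC50 level; on the % scale 0 is the no-effect control and ±100 the full control effect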). The following applies: ME-180 AP-1-bla reporter, EGF-induced, beta-lactamase ratio, 5 h; at 7.69 µM (top of the series) unless noted. A digest of the protocol:
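In this screen, ME-180 cells in Opti-MEM with 0.5% dialyzed FBS received EC50 EGF and compound titrations for 5 h. AP-1 reporter beta-lactamase was detected via CCF4 ratio, giving AC50 for positive and negative modulators.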

Assay [3] addresses Cytochrome P450 1A2 (Homo sapiens) (UniProt P05177). The experiment in a line: p450-cyp1a2 (AID 410; calls by dose curve; further: potency means the concentration at half of the fitted maximal effect). The conditions noted are these: recombinant CYP1A2, luciferin-ME demethylation, luminescence; series mostly up to 57 µM. Summed up:
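Inhibition was calculated relative to 57 uM furafylline (full inhibition). The reaction used human CYP1A2 at 20nM with Luciferin-ME at its Km, 100uM, driven by an NADPH-regenerating system for 60 min at room temperature.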

Assay [4] is described as follows: NFAT Signaling Pathway (AID 444; active means well fitted curve in either direction with a large enough effect, not every such curve was filed as active;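 further: carbachol stimulus at about its EC50 of 1 µM final; on the % scale 0 is the no-effect control and ±100 the full control effect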). The conditions noted are these: Jurkat NFAT-bla M1, carbachol, beta-lactamase ratio, 5 h; at 7.69 µM (top of the series) unless noted. A digest of the protocol: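 Read-out: CCF4 FRET ratio (460 nm/530 nm) after 1 h RT dye loading, used for %activity and AC50 from titration series. Cells: Jurkat NFAT-β-lactamase/M1 line, treated with compound plus 1 uM carbachol for 5 h, 37 °C.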

Assay [5] in a line: Stat Signaling Pathway (AID 446; active means well fitted curve in either direction with a large enough effect, not every such curve was filed as active;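 further: ME-180 cervical cancer cells given 40 pM IL-6 alongside compound; SIE-controlled beta-lactamase reporter measured as 460/530 nm FRET emission ratio; on the % scale 0 is the no-effect control and ±100 the full control effect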). The following applies: ME-180 SIE beta-lactamase reporter, IL-6 stimulated, 5 h; at 7.69 µM (top of the series) unless noted. Summed up: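 ME-180 cells carrying a SIE-driven beta-lactamase reporter are stimulated with 40 pM IL-6 for 5 h at 37C in the presence of compound. The 460/530 nm FRET substrate ratio is read after 2.5 h at RT. Data are normalised to 300 pM IL-6 and to 125 nM JAK inhibitor controls.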

The target of assay [6] is Glucocorticoid receptor (Homo sapiens) (UniProt P04150). The experiment in a line: GR-GFP Redistribution (AID 450;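 active means compounds whose dose series gives a full or clear partial fitted curve of increased nuclear translocation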; further: potency means the concentration at half of the fitted maximal effect). The following applies: U2OS GR-GFP nuclear translocation, laser cytometry, 2 h.
Chain of Glucocorticoid receptor (Homo sapiens) (P04150 whole entry, looked up): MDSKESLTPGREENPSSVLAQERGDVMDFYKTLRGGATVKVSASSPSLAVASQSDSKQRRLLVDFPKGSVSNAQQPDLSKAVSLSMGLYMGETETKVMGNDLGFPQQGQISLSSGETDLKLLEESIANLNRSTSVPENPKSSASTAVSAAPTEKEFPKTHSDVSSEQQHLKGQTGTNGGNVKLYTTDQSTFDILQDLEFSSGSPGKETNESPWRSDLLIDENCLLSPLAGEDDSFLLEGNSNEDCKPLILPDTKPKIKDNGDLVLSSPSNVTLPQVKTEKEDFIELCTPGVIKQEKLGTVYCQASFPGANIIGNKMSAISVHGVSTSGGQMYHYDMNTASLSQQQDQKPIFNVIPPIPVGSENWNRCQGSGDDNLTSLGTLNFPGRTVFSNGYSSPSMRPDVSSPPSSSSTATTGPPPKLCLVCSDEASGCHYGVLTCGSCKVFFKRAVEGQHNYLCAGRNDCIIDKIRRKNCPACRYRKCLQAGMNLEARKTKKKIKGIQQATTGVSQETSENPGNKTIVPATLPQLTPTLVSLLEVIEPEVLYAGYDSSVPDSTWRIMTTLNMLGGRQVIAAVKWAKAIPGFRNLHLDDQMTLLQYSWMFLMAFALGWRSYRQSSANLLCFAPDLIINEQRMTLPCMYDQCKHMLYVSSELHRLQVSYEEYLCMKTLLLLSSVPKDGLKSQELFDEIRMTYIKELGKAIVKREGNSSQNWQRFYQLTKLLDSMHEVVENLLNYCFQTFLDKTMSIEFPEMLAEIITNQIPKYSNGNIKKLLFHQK
Assay [7] shares this target. Briefly: GR-EFC Redistribution (AID 451; calls by dose curve; further: potency means the concentration at half of the fitted maximal effect). The following applies: CHO-K1 GR-EFC translocation, beta-gal luminescence, 2 h. A digest of the protocol:
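Translocation of GR-ED fusion to nuclear EA restores b-gal, read by luminescence after 1 h room-temperature detection. Engineered CHO-K1 biosensor cells, 1,000/well, exposed 2 h at 37 C to titrations up to 46 uM final.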

For assay [8], the target named is Mitogen-activated protein kinase 10 (Mus musculus) (UniProt Q61831). Briefly: JNK3 AlphaScreen Assay (AID 530; active means well fitted curve in either direction with a large enough effect, not every such curve was filed as active;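 further: kinase came from lysate of stimulated human HepG2 cells; signal reports phosphorylation of biotinylated GST-cJun 1-79 at Ser73 with 10 µM ATP; on the % scale 0 is the no-effect control and ±100 the full control effect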). The conditions noted are these: JNK3 lysate, c-Jun phosphorylation; series mostly up to 57.1 µM. A digest of the protocol: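 Room-temperature AlphaScreen kinase assay; pre-activated HepG2 lysate as JNK3 source, biotin-GST-cJun(1-79) substrate, 10 uM ATP, compound 15 min preincubation.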
On the technique in general: In Alpha technology, singlet oxygen from a donor bead excites a nearby acceptor bead.

The target in assay [9] is Cytochrome P450 3A4 (Homo sapiens) (UniProt P08684). The experiment in a line: qHTS Assay for Inhibitors and Substrates of Cytochrome P450 3A4 (AID 884). Further: potency means the concentration at half of the fitted maximal effect; nearly all actives have a fitted effect of over 50% in size. The conditions noted are these: recombinant CYP3A4, Luciferin-PPXE luminescence; series mostly up to 57.1 µM. Summed up: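 20 nM human CYP3A4 with 25 uM Luciferin-PPXE (at KM) in 200 mM KPO4, preincubated 10 min with compound; NADPH regeneration started a 60 min RT reaction. Luciferin detected by luminescence, normalized to 57 uM ketoconazole as full inhibition.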
Chain of Cytochrome P450 3A4 (Homo sapiens) (P08684 whole entry, looked up): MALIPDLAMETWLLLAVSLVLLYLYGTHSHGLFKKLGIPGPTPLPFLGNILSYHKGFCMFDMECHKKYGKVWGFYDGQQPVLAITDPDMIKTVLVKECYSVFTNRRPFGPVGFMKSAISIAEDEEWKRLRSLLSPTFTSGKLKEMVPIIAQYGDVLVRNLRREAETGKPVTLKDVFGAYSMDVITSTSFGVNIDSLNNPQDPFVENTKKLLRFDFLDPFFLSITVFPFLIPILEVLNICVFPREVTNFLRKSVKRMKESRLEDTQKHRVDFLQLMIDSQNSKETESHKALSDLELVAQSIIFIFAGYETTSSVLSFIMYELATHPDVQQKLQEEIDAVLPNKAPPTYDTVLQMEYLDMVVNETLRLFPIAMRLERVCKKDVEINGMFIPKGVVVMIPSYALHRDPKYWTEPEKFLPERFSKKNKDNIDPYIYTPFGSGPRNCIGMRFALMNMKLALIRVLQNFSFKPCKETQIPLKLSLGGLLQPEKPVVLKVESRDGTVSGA
For orientation: In qHTS, concentration-response curves come from the screen itself.

Assay [10] shares this target. Briefly: qHTS Assay for Activators of Cytochrome P450 3A4 (AID 885). Further: nearly all actives have a fitted effect of over 65% in size. The following applies: recombinant CYP3A4, Luciferin-PPXE luminescence, 60 min; series mostly up to 57.1 µM. A digest of the protocol:
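Human CYP3A4 (20 nM) with Luciferin-PPXE at 25 uM (its KM) in 200 mM KPO4; 10 min compound preincubation, then NADPH regeneration and 60 min reaction at RT. Luciferin read by luminescence; normalized to 57 uM ketoconazole full inhibition.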

The target in assay [11] is Cytochrome P450 2C19 (Homo sapiens) (UniProt P33261). The experiment in a line: qHTS Assay for Inhibitors and Substrates of Cytochrome P450 2C19 (AID 899). Further: potency means the concentration at half of the fitted maximal effect; nearly all actives have a fitted effect of over 60% in size. The following applies: recombinant CYP2C19, luciferin-H EGE luminescence; series mostly up to 57.1 µM. A digest of the protocol: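 5nM enzyme + 10uM Luciferin-H EGE (=KM), 50mM KPO4; cpd pin-transferred, 10 min 37C; NADPH regen, 60 min 37C; stopped w/ luciferin detection reagent, 20 min; luminescence. Normalized to 57uM ketoconazole (AC100).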
Chain of Cytochrome P450 2C19 (Homo sapiens) (P33261 whole entry, looked up): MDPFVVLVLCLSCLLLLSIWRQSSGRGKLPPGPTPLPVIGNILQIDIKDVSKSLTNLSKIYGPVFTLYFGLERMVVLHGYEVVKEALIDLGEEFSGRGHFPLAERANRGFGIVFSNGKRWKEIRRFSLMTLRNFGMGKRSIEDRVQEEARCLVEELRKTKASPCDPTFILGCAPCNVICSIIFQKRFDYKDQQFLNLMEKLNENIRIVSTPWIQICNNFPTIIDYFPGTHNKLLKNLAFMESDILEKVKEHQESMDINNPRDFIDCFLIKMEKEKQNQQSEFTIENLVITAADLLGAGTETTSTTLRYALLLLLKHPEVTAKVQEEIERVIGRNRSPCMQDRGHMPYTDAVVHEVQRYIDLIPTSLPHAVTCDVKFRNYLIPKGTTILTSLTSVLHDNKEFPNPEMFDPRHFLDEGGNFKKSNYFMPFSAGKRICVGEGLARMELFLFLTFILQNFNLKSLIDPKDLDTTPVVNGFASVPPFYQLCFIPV

Assay [12] has as its target Dual specificity protein kinase CLK4 (Homo sapiens) (UniProt Q9HAZ1). Briefly: qHTS Assay for Inhibitors of CDC-like Kinase 4 (ADP-FP Assay) (AID 1795). Further: nearly all actives have a fitted effect of over 60% in size. Further: potency means the concentration at half of the fitted maximal effect. The conditions noted are these: Transcreener ADP fluorescence polarization; series mostly up to 50 µM. A digest of the protocol: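 Inhibition of ADP formation by 6.25 nM Clk4 is measured using 1 uM ATP and 100 uM RS repeat peptide over one hour. Produced ADP displaces a fluorescent tracer from antibody, lowering polarization.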

The target in assay [13] is Ubiquitin carboxyl-terminal hydrolase 1 (Homo sapiens) (UniProt O94782). Briefly: Inhibitors of USP1/UAF1: Pilot qHTS (AID 504865).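 Further: rhodamine fluorescence freed from ubiquitin-rhodamine substrate followed over time; top concentration of the series differs between compounds; on the % scale 0 is the no-effect control and ±100 the full control effect; nearly all actives have a fitted effect of over 35% in size.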 The conditions noted are these: purified USP1/UAF1, Ub-rhodamine cleavage fluorescence; series mostly up to 54.9 µM. A digest of the protocol:
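Kinetic fluorescence assay: 1nM USP1/UAF1, 15 min compound preincubation, then 150nM Ub-Rho; 480/540 nm.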

Assay [14] can be described thus: Primary qHTS for small molecule stabilizers of the endoplasmic reticulum resident proteome: Secreted ER Calcium Modulated Protein (SERCaMP) assay (AID 1508630). Further: on the % scale 0 is the no-effect control and ±100 the full control effect. The following applies: SH-SY5Y GLuc-SERCaMP (Gaussia luciferase released on ER calcium loss) secretion, thapsigargin, luminescence; series mostly up to 38.4 µM. A digest of the protocol: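 GLuc-SERCaMP-expressing SH-SY5Y cells, pretreated 16 h with compound, are challenged with thapsigargin to empty ER calcium stores; after 4 h, coelenterazine is added directly to the medium and luminescence is imaged.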

The target of assay [15] is 3',5'-cyclic-AMP phosphodiesterase 4B (Homo sapiens) (UniProt Q07343). Briefly: qHTS Assay for Inhibitors of PDE-IV (AID 607; active means well fitted activation curve with a large enough effect in the main read-out, with a control signal flat, not every such curve was filed as active; further: % of control where 0% means no effect). The conditions noted are these: HEK293 ACTOne CNG channel cells, membrane potential fluorescence; series mostly up to 22.9 µM. A digest of the protocol: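 HEK293 ACTOne cells with CNG channel (1000/well), endogenous PDE4; membrane potential dye, compounds up to 22.9 uM final. Fluorescence Ex 535/Em 590; RO 20-1724 (100 uM final) as reference.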
Chain of 3',5'-cyclic-AMP phosphodiesterase 4B (Homo sapiens) (Q07343 whole entry, looked up): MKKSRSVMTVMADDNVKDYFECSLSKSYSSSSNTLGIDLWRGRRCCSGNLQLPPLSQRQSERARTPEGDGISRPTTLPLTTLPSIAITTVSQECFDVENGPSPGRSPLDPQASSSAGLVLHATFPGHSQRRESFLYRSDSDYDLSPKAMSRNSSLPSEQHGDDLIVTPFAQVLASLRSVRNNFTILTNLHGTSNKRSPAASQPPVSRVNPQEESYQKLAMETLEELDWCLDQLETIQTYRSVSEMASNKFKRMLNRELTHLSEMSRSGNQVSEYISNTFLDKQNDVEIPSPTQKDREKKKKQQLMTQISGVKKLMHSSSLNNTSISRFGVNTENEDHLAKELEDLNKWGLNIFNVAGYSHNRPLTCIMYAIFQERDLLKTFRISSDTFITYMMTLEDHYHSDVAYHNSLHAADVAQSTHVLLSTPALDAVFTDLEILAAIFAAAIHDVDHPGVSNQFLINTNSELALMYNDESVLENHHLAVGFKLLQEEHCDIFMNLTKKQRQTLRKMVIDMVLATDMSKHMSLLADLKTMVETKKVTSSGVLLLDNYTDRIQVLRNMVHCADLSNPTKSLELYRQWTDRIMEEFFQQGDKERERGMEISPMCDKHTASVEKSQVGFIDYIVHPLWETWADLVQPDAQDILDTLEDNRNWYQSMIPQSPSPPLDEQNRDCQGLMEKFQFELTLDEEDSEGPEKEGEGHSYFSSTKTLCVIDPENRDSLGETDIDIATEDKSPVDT

Assay [16] has as its target Cytochrome P450 2D6 (Homo sapiens) (UniProt P10635). The experiment in a line: qHTS Assay for Inhibitors and Substrates of Cytochrome P450 2D6 (AID 891). Further: potency means the concentration at half of the fitted maximal effect; nearly all actives have a fitted effect of over 60% in size. The conditions noted are these: recombinant CYP2D6, luciferin-ME EGE luminescence; series mostly up to 57.1 µM. A digest of the protocol: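 Human CYP2D6 (5 nM) with 30 uM Luciferin-ME EGE (at Km) in 100 mM KPO4, compound preincubated 10 min, then NADPH regeneration system for 60 min at room temperature. Luciferin read by luminescence; normalized to 1.43 uM quinidine.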

Unmarked numbers belong to inactive results. Inconclusive results are not listed. The source made the active and inactive calls. Unless noted, the call rests on the fitted dose curve; in most records, active means well fitted curve in the direction sought with a large enough effect; inconclusive means small, poorly fitted or top-dose-only effect, or another doubt; inactive means no such curve, though single readings can be large; an effect the other way counts as inactive or inconclusive. A value given as a limit tells only on which side of the number the result lay.

Chain of Ubiquitin carboxyl-terminal hydrolase 1 (Homo sapiens) (O94782 whole entry, looked up): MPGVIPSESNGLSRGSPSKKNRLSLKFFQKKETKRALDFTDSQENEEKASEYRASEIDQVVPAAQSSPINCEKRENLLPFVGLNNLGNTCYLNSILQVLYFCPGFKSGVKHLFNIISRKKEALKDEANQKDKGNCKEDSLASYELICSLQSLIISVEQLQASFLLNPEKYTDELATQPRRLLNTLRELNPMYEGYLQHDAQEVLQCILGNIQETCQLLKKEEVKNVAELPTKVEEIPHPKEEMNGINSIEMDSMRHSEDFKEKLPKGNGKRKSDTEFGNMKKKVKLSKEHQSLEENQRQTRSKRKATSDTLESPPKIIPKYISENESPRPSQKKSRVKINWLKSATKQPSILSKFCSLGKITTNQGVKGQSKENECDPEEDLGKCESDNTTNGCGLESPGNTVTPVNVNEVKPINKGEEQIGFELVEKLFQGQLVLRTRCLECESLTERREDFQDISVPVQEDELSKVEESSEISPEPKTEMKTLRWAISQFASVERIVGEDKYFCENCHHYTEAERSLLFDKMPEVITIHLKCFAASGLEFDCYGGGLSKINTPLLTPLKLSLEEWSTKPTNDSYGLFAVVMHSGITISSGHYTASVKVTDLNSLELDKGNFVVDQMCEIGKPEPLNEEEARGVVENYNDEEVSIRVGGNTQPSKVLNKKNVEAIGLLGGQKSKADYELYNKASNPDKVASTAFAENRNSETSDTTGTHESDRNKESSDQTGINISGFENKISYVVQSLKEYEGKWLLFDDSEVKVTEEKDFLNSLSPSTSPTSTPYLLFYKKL
Chain of Dual specificity protein kinase CLK4 (Homo sapiens) (Q9HAZ1 whole entry, looked up): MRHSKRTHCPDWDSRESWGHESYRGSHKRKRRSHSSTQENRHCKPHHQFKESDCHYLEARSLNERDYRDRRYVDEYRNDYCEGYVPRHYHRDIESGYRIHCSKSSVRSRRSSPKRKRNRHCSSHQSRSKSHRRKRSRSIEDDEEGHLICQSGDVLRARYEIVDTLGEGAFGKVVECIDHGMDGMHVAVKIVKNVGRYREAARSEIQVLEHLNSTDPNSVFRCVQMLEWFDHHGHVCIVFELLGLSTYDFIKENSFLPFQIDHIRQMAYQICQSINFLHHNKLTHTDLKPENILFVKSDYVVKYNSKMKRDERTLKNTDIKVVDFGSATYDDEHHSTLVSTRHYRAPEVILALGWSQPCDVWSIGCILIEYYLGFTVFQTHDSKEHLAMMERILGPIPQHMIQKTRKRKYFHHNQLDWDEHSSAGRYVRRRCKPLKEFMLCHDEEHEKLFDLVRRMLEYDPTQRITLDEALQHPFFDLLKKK
Chain of Cytochrome P450 1A2 (Homo sapiens) (P05177 whole entry, looked up): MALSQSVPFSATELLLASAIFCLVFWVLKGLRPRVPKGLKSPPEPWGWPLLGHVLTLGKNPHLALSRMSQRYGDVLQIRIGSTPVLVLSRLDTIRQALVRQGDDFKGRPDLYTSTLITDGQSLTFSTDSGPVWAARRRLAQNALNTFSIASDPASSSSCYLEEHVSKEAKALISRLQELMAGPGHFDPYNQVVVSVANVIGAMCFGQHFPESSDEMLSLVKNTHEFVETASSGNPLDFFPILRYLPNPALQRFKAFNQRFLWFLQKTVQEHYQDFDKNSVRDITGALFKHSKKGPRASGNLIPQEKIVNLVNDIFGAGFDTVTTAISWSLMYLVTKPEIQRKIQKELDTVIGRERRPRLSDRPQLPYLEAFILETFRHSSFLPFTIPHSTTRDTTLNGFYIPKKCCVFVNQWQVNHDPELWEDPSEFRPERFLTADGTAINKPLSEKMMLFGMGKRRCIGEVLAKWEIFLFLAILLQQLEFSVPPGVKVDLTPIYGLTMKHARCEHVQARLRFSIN
Chain of Lysosomal acid glucosylceramidase (Homo sapiens) (P04062 whole entry, looked up): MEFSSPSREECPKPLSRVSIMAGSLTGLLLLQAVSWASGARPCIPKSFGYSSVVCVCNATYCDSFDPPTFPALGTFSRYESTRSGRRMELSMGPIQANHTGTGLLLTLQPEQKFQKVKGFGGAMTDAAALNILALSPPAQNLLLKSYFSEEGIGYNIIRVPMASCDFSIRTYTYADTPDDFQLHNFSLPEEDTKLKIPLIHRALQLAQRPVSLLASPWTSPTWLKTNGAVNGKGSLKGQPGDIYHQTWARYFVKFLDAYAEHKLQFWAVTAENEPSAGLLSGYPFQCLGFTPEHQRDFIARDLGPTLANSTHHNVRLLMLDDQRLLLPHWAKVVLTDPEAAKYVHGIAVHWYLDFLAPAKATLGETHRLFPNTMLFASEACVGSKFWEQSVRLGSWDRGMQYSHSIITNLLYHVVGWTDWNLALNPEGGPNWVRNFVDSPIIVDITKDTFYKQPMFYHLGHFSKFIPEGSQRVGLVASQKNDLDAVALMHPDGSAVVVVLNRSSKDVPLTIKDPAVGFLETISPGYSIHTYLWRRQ

`COc1ccccc1-c1cncnc1NCc1cccs1`: the Potency in [1] was above 11.4 µM; in assay [3] it was 3.16 µM (active); in assay [6], above 46 µM; in [7], above 46 µM; in assay [9], 0.398 µM (active); in assay [11], 2 µM (active). Also, the activity change, negative = inhibition in assay [2] is 0.247%; in [4] it was -3.21%. For the same molecule, the activity, negative = inhibition in assay [5] is -6.68%. Moreover, the Potency result in assay [8], in [10], in [12] and in [13] was “inactive” each time. In assay [14], the result was inactive.

Turning to `Cc1ccccc1-c1nc(N(C)C)c2ccccc2n1`, the Potency was above 11.4 µM in assay [1], 0.631 µM (active) in assay [3], above 46 µM in assay [6] and above 46 µM in assay [7]. Also, the activity change, negative = inhibition was 5.33% in [2] and -0.255% in assay [4]. The activity, negative = inhibition in assay [5] was 6.41%. The Potency result in assay [8], in assay [15], in assay [12] and in assay [13] was “inactive” each time. In addition, the outcome in [14] was inactive.

Consider `COc1cccc(-c2cncnc2NCc2cnc(C)cn2)c1`, for which the Potency is above 11.4 µM in [1]; 12.6 µM (active) in assay [3]; above 46 µM in [6]; above 46 µM in assay [7]; 1.58 µM (active) in assay [9]. For the same molecule, the activity change, negative = inhibition in assay [2] is -11.3%; in [4], 8.15%. Besides, the activity, negative = inhibition in assay [5] was 7.19%. Also, the Potency result in assay [8], in assay [15], in [10], in assay [12] and in [13] was “inactive” in each case. Further, in assay [14], the outcome was inactive.

In the case of `c1ccc(CNc2cc(-c3ccoc3)ncn2)cc1`, the Potency in [1] was above 11.4 µM; in assay [3], 25.1 µM (active); in assay [6] it was above 46 µM; in [7], above 46 µM. For the same molecule, the activity change, negative = inhibition was -7.43% in assay [2] and -2.19% in assay [4]. In assay [5], the activity, negative = inhibition is -2.59%. For the same molecule, the Potency result in assay [8], in assay [15], in assay [10], in assay [12] and in assay [13] was “inactive” in each case. Moreover, the outcome in assay [14] was inactive.

On to `COc1ccc(CNc2ncncc2-c2cccc(NS(C)(=O)=O)c2)c(OC)c1`, for which the Potency is above 2.29 µM in assay [1]; 15.8 µM (active) in [3]; above 46 µM in assay [6]; above 46 µM in assay [7]; 0.251 µM (active) in [9]. In addition, the activity change, negative = inhibition in assay [2] is -14.5%. The activity, negative = inhibition in [5] is 17.9%. Moreover, the Potency result in assay [8], in assay [15], in assay [10], in assay [12] and in assay [13] was “inactive” each time. In assay [14], the outcome was inactive.

Regarding `c1csc(CNc2nc(-c3ccc4c(c3)OCO4)nc3ccccc23)c1`, the Potency was above 11.4 µM in [1]; 0.794 µM (active) in [3]; above 46 µM in [6]; above 46 µM in assay [7]; 3.16 µM (active) in [11]. Further, the activity change, negative = inhibition in assay [2] is 0.483%. Further, the activity, negative = inhibition in assay [5] is -13.1%. The Potency result in [8], in [10] and in assay [12] was “inactive” in each case. Besides, in assay [14], the result was inactive.

Regarding `c1csc(CNc2nc(-c3ccoc3)nc3ccccc23)c1`, the Potency is above 11.4 µM in assay [1]; 0.316 µM (active) in assay [3]; above 46 µM in [7]; 7.94 µM (active) in assay [9]; 3.98 µM (active) in assay [16]; 11.2 µM (active) in assay [12]. Besides, the activity change, negative = inhibition in [2] is -9.82%; in [4], -8.44%. In addition, the activity, negative = inhibition in [5] is -7.57%. The Potency result in [8] and in [10] was “inactive” in each case. For the same molecule, the result in assay [14] was inactive.
